Assay results: PubChem BioAssay (Tox21)
Results filed as inconclusive are left out. Active and inactive are the calls of the source. Unless noted, calls follow the shape of the full dose curve.

What was measured:
[1] = qHTS assay to identify small molecule agonists of the vitamin D receptor (VDR) signaling pathway - cell viability counter screen (AID 743224; active = well fitted curve in the direction sought with a large enough effect in the repeat runs; an effect the other way counts as inactive or inconclusive; also: series mostly up to about 63 µM; % is scaled to controls: 0 for no effect and ±100 for the full control effect; nearly all actives have a fitted effect of over 50% in size)
Outline: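 Luminescence from CellTiter-Glo, read after 30 min at room temperature, reports viability of VDR-bla cells treated with compounds for 16 h at 37C in the wells used for the beta-lactamase FRET read.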

[2] = qHTS assay to identify small molecule agonists of the NFkB signaling pathway (AID 1159509; active = well fitted curve in the direction sought with a large enough effect in the signal ratio in the repeat runs, not every such curve was filed as active; the % refers to the signal ratio; also: series mostly up to about 61 µM; % is scaled to controls: 0 for no effect and ±100 for the full control effect)
Outline: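 ME-180 NFkB-bla, 2,000 cells/well, overnight plating; cpd pinned in DMSO, 5 h 37 C; B/G FRET substrate 1.5 h RT; ex 405, em 460/530 nm.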

[3] = qHTS assay to identify small molecule agonists of the NFkB signaling pathway - cell viability counter screen (AID 1159515); also: series mostly up to about 61 µM; % is scaled to controls: 0 for no effect and ±100 for the full control effect; nearly all actives have a fitted effect of over 55% in size
Outline: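 Luminescence from CellTiter-Glo (30 min, room temperature) gives viability, measured in the same wells as the beta-lactamase reporter read. Cells were NFkB-bla ME-180, 2,000 per well, treated 5 hr with compounds.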

[4] = qHTS assay to identify small molecule agonists of the endoplasmic reticulum stress response signaling pathway (AID 1159516; active = well fitted activation curve with a large enough effect in the signal ratio in the repeat runs, not every such curve was filed as active; the % refers to the signal ratio; also: % is scaled to controls: 0 for no effect and ±100 for the full control effect)
Outline: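 Read-out is beta-lactamase cleavage of a FRET substrate (405 nm excitation; 460 and 530 nm emissions) in ESRE-bla HeLa cells after a 5 hr compound exposure at 37 C. Substrate incubation ran 2 hr at room temperature.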

[5] = qHTS assay to identify small molecule agonists of the endoplasmic reticulum stress response signaling pathway - cell viability counter screen (AID 1159517);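 also: HeLa cells carrying an ER stress response element beta-lactamase reporter; series mostly up to about 61 µM; % is scaled to controls: 0 for no effect and ±100 for the full control effect; nearly all actives have a fitted effect of over 50% in size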
Outline: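 CellTiter-Glo was added to wells already read for beta-lactamase FRET, and luminescence was recorded 30 min later. Cells: ESRE-bla HeLa, 1,500 per well, compound exposure 5 hr at 37 C.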

[6] = qHTS assay to identify small molecule antagonists of the retinoid-related orphan receptor gamma (ROR-gamma) signaling pathway - cell viability counter screen (AID 1159520; active = well fitted curve in the direction sought with a large enough effect in the repeat runs; an effect the other way counts as inactive or inconclusive; also: % is scaled to controls: 0 for no effect and ±100 for the full control effect; nearly all actives have a fitted effect of over 50% in size)
Outline: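 Tet-on ROR gamma CHO cells (1,000/well) were plated 4 hr, given compounds in DMSO for 2 hr at 37 C, then induced with 1 uM final doxycycline for 16 hr. Viability was read as ATP by CellTiter-Glo luminescence after 30 min.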

[7] = target: Nuclear receptor ROR-gamma (Homo sapiens) (UniProt P51449); test: qHTS assay to identify small molecule antagonists of the retinoid-related orphan receptor gamma (ROR-gamma) signaling pathway (AID 1159521; active = well fitted curve in the direction sought with a large enough effect in the repeat runs; an effect the other way counts as inactive or inconclusive;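 also: CHO cells with doxycycline inducible ROR-gamma driving an RORE luciferase reporter; top concentration of the series differs between compounds; % is scaled to controls: 0 for no effect and ±100 for the full control effect; nearly all actives have a fitted effect of over 50% in size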)
Outline: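 Decreased RORE-driven luciferase luminescence indicates antagonism. Tet-on RORγ CHO cells received compound, then 1 uM final doxycycline 2 h later; signal read after 16 h incubation.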

[8] = qHTS assay to identify small molecule agonists of the AP-1 signaling pathway - cell viability counter screen (AID 1159525); also: nearly all actives have a fitted effect of over 55% in size
Outline: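 ME-180 AP-1-bla, 2500 cells/well, Opti-MEM + 0.5% dialyzed FBS; overnight 37 °C; cpd 15-pt titration, 5 h 37 °C; CellTiter-Glo 30 min RT; luminescence read; normalised to TOAB and DMSO controls.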

[9] = qHTS assay to identify small molecule agonists of the AP-1 signaling pathway (AID 1159526); also: % is scaled to controls: 0 for no effect and ±100 for the full control effect
[10] = qHTS assay to identify small molecule antagonists of the vitamin D receptor (VDR) signaling pathway - cell viability counter screen (AID 743225; active = well fitted curve in the direction sought with a large enough effect in the repeat runs; an effect the other way counts as inactive or inconclusive)
Outline: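 Parallel cytotoxicity test: VDR-UAS-bla HEK 293T, 3 nM (final) 1-alpha,25-dihydroxyvitamin D3 with test compound, 16 h, 37C. Endpoint is CellTiter-Glo luminescence in the same wells.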

OCCCC1CCCCC1
inactive: Potency [1] | outcome [2] | outcome [3] | outcome [4] | outcome [5] | outcome [6] | Potency [7] | Potency [8] | outcome [9]

O=C1OC(=O)C2CCCCC12 (configuration not stated)
inactive: outcome [2] | outcome [3] | outcome [4] | outcome [5] | outcome [6] | Potency [7] | Potency [8] | outcome [9]

CN(C(=O)c1c(O)c2ccccc2n(C)c1=O)c1ccccc1
inactive: Potency [1] | outcome [2] | outcome [3] | outcome [4] | outcome [5] | outcome [6] | Potency [7] | Potency [8] | outcome [9]

CCCCCSCCCCC
inactive: Potency [1] | outcome [2] | outcome [3] | outcome [4] | outcome [5] | outcome [6] | Potency [7] | Potency [8] | outcome [9]

Nc1ccc(S(=O)(=O)Nc2ccnn2-c2ccccc2)cc1
inactive: Potency [1] | outcome [2] | outcome [3] | outcome [4] | outcome [5] | activity, negative = cytotoxicity [6] 2.08% [at 19 µM] | Potency [7] | viability change, negative = cytotoxic [8] 2.53% [at 15.8 µM] | outcome [9]

Oc1ccc(C2CNCCc3c2cc(O)c(O)c3Cl)cc1 (configuration not stated)
inactive: Potency [1] | outcome [2] | outcome [3] | outcome [4] | outcome [5] | outcome [6] | Potency [7] | Potency [8] | outcome [9]

O=C1CCCN1C1CCCCC1
inactive: Potency [1] | outcome [2] | outcome [3] | outcome [4] | outcome [5] | outcome [6] | Potency [7] | Potency [8] | outcome [9]

Cn1c(N)c(N=O)c(=O)n(C)c1=O
inactive: Potency [1] | outcome [2] | outcome [3] | outcome [4] | outcome [5] | outcome [6] | Potency [7] | Potency [8] | outcome [9]

COCCCOCCCOC
inactive: Potency [1] | outcome [2] | outcome [3] | outcome [4] | outcome [5] | outcome [6] | Potency [7] | Potency [8] | outcome [9]

CN1CC(=O)NC1=N
inactive: Potency [1] | outcome [2] | outcome [3] | outcome [4] | outcome [5] | outcome [6] | Potency [7] | Potency [8] | outcome [9]

CCCCC(CC)COC(=O)c1ccccc1O (configuration not stated)
inactive: Potency [1] | outcome [2] | outcome [3] | outcome [4] | outcome [5] | outcome [6] | Potency [7] | Potency [8] | outcome [9]

CN1CCN(c2cc3c(cc2F)c(=O)c(C(=O)O)cn3-c2ccc(F)cc2)CC1
inactive: Potency [1] | outcome [2] | outcome [3] | outcome [4] | outcome [5] | outcome [6] | Potency [7] | Potency [8] | outcome [9]

CC(=O)OC/C=C(\C)CC/C=C(\C)CCC=C(C)C
inactive: Potency [1] | outcome [2] | outcome [3] | outcome [4] | outcome [5] | outcome [6] | Potency [7] | Potency [8] | outcome [9]

NC(=O)c1cn(Cc2c(F)cccc2F)nn1
inactive: Potency [1] | outcome [2] | outcome [3] | outcome [4] | outcome [5] | outcome [6] | Potency [7] | Potency [8] | outcome [9]

c1cnc(N2CCN(Cc3ccc4c(c3)OCO4)CC2)nc1
inactive: Potency [1] | outcome [2] | outcome [3] | outcome [4] | outcome [5] | outcome [6] | Potency [7] | Potency [8] | outcome [9]

O=C(c1ccccc1)C1CCCCC1
inactive: outcome [2] | outcome [3] | outcome [4] | outcome [5] | outcome [6] | Potency [7] | Potency [8] | outcome [9]

CN1N=C(C(N)=O)CCC1=O
inactive: Potency [1] | outcome [2] | outcome [3] | outcome [4] | outcome [5] | outcome [6] | Potency [7] | Potency [8] | outcome [9]

CCCCCCCCS(=O)(=O)Cl
inactive: Potency [1] | outcome [2] | outcome [3] | outcome [4] | outcome [5] | outcome [6] | Potency [7] | Potency [8] | outcome [9]

CC(C)c1cc2c(cc1S(=O)(=O)O)[C@@]1(C)CCC[C@@](C)(C(=O)O)[C@@H]1CC2
inactive: Potency [1] | outcome [2] | outcome [3] | outcome [4] | outcome [5] | outcome [6] | Potency [7] | Potency [8] | outcome [9]

CN(C)CCCNCCCN(C)C
inactive: Potency [1] | outcome [2] | outcome [3] | outcome [4] | outcome [5] | outcome [6] | Potency [7] | Potency [8] | outcome [9]

CC(=O)OCC(=O)[C@@]1(O)CCC2C3CCC4=CC(=O)CC[C@]4(C)C3[C@@H](O)C[C@@]21C (some centres not stated)
inactive: Potency [1] | Potency [10] | outcome [2] | outcome [3] | outcome [4] | outcome [5] | outcome [6] | Potency [7] | Potency [8] | outcome [9]

C=C(C)CS(=O)(=O)O
inactive: outcome [2] | outcome [3] | outcome [4] | outcome [5] | outcome [6] | Potency [7] | Potency [8] | outcome [9]

Cc1cc(O)cc2c1O[C@](C)(CCC[C@H](C)CCC[C@H](C)CCCC(C)C)CC2
inactive: Potency [1] | outcome [2] | outcome [3] | outcome [4] | outcome [5] | outcome [6] | Potency [7] | Potency [8] | outcome [9]

CC(C)OC(=O)c1ccccc1
inactive: Potency [1] | outcome [2] | outcome [3] | outcome [4] | outcome [5] | outcome [6] | Potency [7] | Potency [8] | outcome [9]

CCN1CCC[C@H]1CNC(=O)c1c(O)c(Cl)cc(Cl)c1OC
inactive: Potency [1] | outcome [2] | outcome [3] | outcome [4] | outcome [5] | outcome [6] | Potency [7] | Potency [8] | outcome [9]

CCCCNC(=O)NCCCC
inactive: Potency [1] | outcome [2] | outcome [3] | outcome [4] | outcome [5] | outcome [6] | Potency [7] | Potency [8] | outcome [9]
